Measured values reported in PubChem BioAssay AID1159580 (chemical genetic matrix, 2015).
Where “and” joins values, the source holds several entries; their conditions need not be identical. Identical values can stand only once. In all, about 5,500 compounds went through this assay and about 2,000 (36%) were called active. About 18% were inconclusive and are not listed. No stated cut-off is given here; in the data, active means normalized growth mostly below about 0.91 (no sharp cut-off); inconclusive means no clear call, values can overlap the other calls; inactive means mostly above about 0.92. The list shows a part of the results.

Assay: chemical genetic growth profiling, strain panel (AID 1159580);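 further: tested at 20 µM; growth read once vehicle control cultures reached saturation at 30 °C; 1 = growth at the plate median or of vehicle wells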
Conditions: S. cerevisiae deletion strains, growth OD

Measured: normalized growth

COC1CC(OC2CCC3(C)C(CCC4C3CCC3(C)C(C5=CC(=O)OC5)C(OC(C)=O)CC43O)C2)OC(C)C1O (centres undefined)
inactive: locus YAL021C, strain ccr4, stronger effect = lower value 0.998 | locus YAL026C, strain drs2, stronger effect = lower value 1.02 | locus YAL030W, strain snc1, stronger effect = lower value 1.01 | locus YBL061C, strain skt5, stronger effect = lower value 1.02 | locus YBR009C, strain hhf1, stronger effect = lower value 1.02 | locus YBR023C, strain chs3, stronger effect = lower value 1.02 | locus YBR171W, strain sec66, stronger effect = lower value 1.03 | locus YBR231C, strain swc5, stronger effect = lower value 1.02 | locus YBR279W, strain paf1, stronger effect = lower value 1.01 | locus YCL011C, strain gbp2, stronger effect = lower value 1.02 | locus YCL016C, strain dcc1, stronger effect = lower value 1.01 | locus YCL061C, strain MRC1, stronger effect = lower value 1.02 | locus YCL069W, strain vba3, stronger effect = lower value 1.02 | locus YCR088W, strain abp1, stronger effect = lower value 1.02 | locus YDL005C, strain med2, stronger effect = lower value 1.03 | locus YDL040C, strain nat1, stronger effect = lower value 1.01 | locus YDR001C, strain nth1, stronger effect = lower value 1.02 | locus YDR069C, strain doa4, stronger effect = lower value 1.01 | locus YDR137W, strain rgp1, stronger effect = lower value 1 | locus YDR159W, strain sac3, stronger effect = lower value 1.04 | locus YDR195W, strain ref2 1.03 | locus YDR297W, strain sur2, stronger effect = lower value 1.03 | locus YDR334W, strain swr1, stronger effect = lower value 1.03 | locus YDR335W, strain msn5, stronger effect = lower value 1.03 | locus YDR392W, strain spt3, stronger effect = lower value 0.984 | locus YEL003W, strain gim4, stronger effect = lower value 1.02 | locus YEL037C, strain rad23, stronger effect = lower value 1.02 | locus YEL061C, strain CIN8 (second series), stronger effect = lower value 1.02 | locus YER015W, strain faa2, stronger effect = lower value 1.02 | locus YER016W, strain bim1, stronger effect = lower value 1.02 | locus YER111C, strain swi4, stronger effect = lower value 1.03 | locus YER155C, strain BEM2 (second series), stronger effect = lower value 1.03 | locus YFR010W, strain ubp6, stronger effect = lower value 1.03 | locus YGL167C, strain pmr1, stronger effect = lower value 1.02 | locus YGL173C, strain kem1, stronger effect = lower value 1.03 | locus YGL227W, strain vid30, stronger effect = lower value 1.02 | locus YGL240W, strain doc1, stronger effect = lower value 1.01 | locus YGL253W, strain hxk2, stronger effect = lower value 1.03 | locus YHR013C, strain ard1, stronger effect = lower value 1.03 | locus YHR027C, strain rpn1, stronger effect = lower value 1.03 | locus YHR142W, strain chs7, stronger effect = lower value 1.02 | locus YJL092W, strain hpr5, stronger effect = lower value 1.03 | locus YJL095W, strain BCK1 (second series), stronger effect = lower value 1.01 | locus YJL115W, strain asf1, stronger effect = lower value 1.03 | locus YJL129C, strain trk1, stronger effect = lower value 1.02 | locus YJL154C, strain vps35, stronger effect = lower value 1.02 | locus YJL164C, strain tpk1, stronger effect = lower value 1 | locus YJL166W, strain qcr8, stronger effect = lower value 1.03 | locus YJL187C, strain SWE1, stronger effect = lower value 1.01 | locus YKL160W, strain elf1, stronger effect = lower value 1.01 | locus YKR026C, strain gcn3, stronger effect = lower value 1.02 | locus YKR091W, strain srl3, stronger effect = lower value 1.01 | locus YLL001W, strain dnm1, stronger effect = lower value 1.02 | locus YLL026W, stronger effect = lower value 1.02 | locus YLL041C, strain sdh2, stronger effect = lower value 1.02 | locus YLR027C, strain aat2, stronger effect = lower value 1.01 | locus YLR221C, strain rsa3, stronger effect = lower value 1.03 | locus YLR258W, strain gsy2, stronger effect = lower value 1.01 | locus YLR262C, strain YPT6 (second series), stronger effect = lower value 1.04 | locus YLR320W, strain mms22, stronger effect = lower value 1.01 | locus YLR342W, strain FKS1, stronger effect = lower value 1.02 | locus YLR357W, strain rsc2, stronger effect = lower value 1.06 | locus YLR370C, strain arc18, stronger effect = lower value 1.02 | locus YLR384C, strain iki3, stronger effect = lower value 1.02 | locus YML120C, strain ndi1, stronger effect = lower value 1.01 | locus YMR058W, strain fet3, stronger effect = lower value 1.04 | locus YMR125W, strain sto1, stronger effect = lower value 1.02 | locus YMR129W, stronger effect = lower value 1.01 | locus YMR205C, strain PFK2, stronger effect = lower value 1.01 | locus YMR231W, strain pep5, stronger effect = lower value 1.02 | locus YNL071W, strain lat1, stronger effect = lower value 1.02 | locus YNL209W, strain ssb2, stronger effect = lower value 1.01 | locus YNL248C, strain rpa49, stronger effect = lower value 0.939 | locus YNL322C, strain KRE1 (second series), stronger effect = lower value 1.03 | locus YNR049C, strain mso1, stronger effect = lower value 1.01 | locus YOR001W, strain rrp6, stronger effect = lower value 1.02 | locus YOR070C, strain gyp1, stronger effect = lower value 1.03 | locus YOR080W, strain dia2, stronger effect = lower value 1.02 | locus YOR083W, strain WHI5, stronger effect = lower value 1 | locus YOR106W, strain vam3, stronger effect = lower value 1.01 | locus YOR265W, strain rbl2, stronger effect = lower value 1.01 | locus YOR270C, strain vph1, stronger effect = lower value 1.02 | locus YOR290C, strain snf2, stronger effect = lower value 0.986 | locus YPL051W, strain arl3, stronger effect = lower value 1.01 | locus YPL078C, strain atp4, stronger effect = lower value 1.01 | locus YPL106C, strain sse1, stronger effect = lower value 1.01 | locus YPL240C, strain hsp82, stronger effect = lower value 1.02

C[C@H]1OC(O[C@H]2[C@@H](O)CC(O[C@H]3[C@@H](O)C[C@H](O[C@H]4CC[C@]5(C)C6CC[C@]7(C)[C@@H](C8=CC(=O)OC8)[C@@H](O)C[C@]7(O)[C@@H]6CC[C@@H]5C4)O[C@@H]3C)O[C@@H]2C)C[C@H](O)C1O (some centres undefined)
inactive: locus YBR021W, strain FUR4, stronger effect = lower value 0.986 | locus YBR229C, strain ROT2, stronger effect = lower value 1.01 | locus YCL029C, strain bik1, stronger effect = lower value 0.989 | locus YDL035C, strain GPR1, stronger effect = lower value 0.992 | locus YDL074C, strain BRE1, stronger effect = lower value 1.01 | locus YDL101C, strain DUN1, stronger effect = lower value 1 | locus YDL134C, strain PPH21, stronger effect = lower value 1.01 | locus YDL185W, strain tfp1, stronger effect = lower value 0.981 | locus YDL192W, strain arf1, stronger effect = lower value 0.988 | locus YDR101C, strain arx1, stronger effect = lower value 0.991 | locus YDR150W, strain NUM1, stronger effect = lower value 1.02 | locus YDR162C, strain NBP2, stronger effect = lower value 1 | locus YDR318W, strain mcm21, stronger effect = lower value 1.01 | locus YDR388W, stronger effect = lower value 0.999 | locus YDR502C, strain sam2, stronger effect = lower value 0.987 | locus YEL061C, strain CIN8, stronger effect = lower value 0.999 | locus YER110C, stronger effect = lower value 0.986 | locus YER155C, strain BEM2, stronger effect = lower value 0.985 | locus YER167W, strain BCK2, stronger effect = lower value 0.99 | locus YGL078C, strain dbp3, stronger effect = lower value 0.981 | locus YGL086W, strain mad1, stronger effect = lower value 0.965 | locus YGL248W, strain PDE1, stronger effect = lower value 1.01 | locus YGR135W, strain pre9, stronger effect = lower value 1.01 | locus YGR229C, strain SMI1, stronger effect = lower value 0.998 | locus YGR252W, strain gcn5, stronger effect = lower value 1.02 | locus YHR030C, strain SLT2, stronger effect = lower value 1 and 1.03 | locus YHR079C, strain IRE1 (second series), stronger effect = lower value 0.998 | locus YHR079C, strain IRE1, stronger effect = lower value 1.03 | locus YHR094C, strain hxt1, stronger effect = lower value 0.989 | locus YHR129C, strain ARP1, stronger effect = lower value 0.999 | locus YHR200W, strain rpn10, stronger effect = lower value 1 | locus YIL066C, strain RNR3, stronger effect = lower value 1 | locus YIL073C, strain SPO22, stronger effect = lower value 1.01 | locus YIL125W, strain kgd1, stronger effect = lower value 0.981 | locus YIR030C, strain dcg1, stronger effect = lower value 0.989 | locus YJL095W, strain BCK1, stronger effect = lower value 1.01 and 1 | locus YJL134W, strain LCB3, stronger effect = lower value 1 | locus YJL168C, strain set2, stronger effect = lower value 0.996 | locus YJL187C, strain SWE1 (second series), stronger effect = lower value 1.02 | locus YJR043C, strain POL32, stronger effect = lower value 1.01 | locus YJR066W, strain TOR1, stronger effect = lower value 0.965 | locus YKL009W, strain mrt4, stronger effect = lower value 0.927 | locus YKL068W, stronger effect = lower value 0.994 | locus YKL085W, strain MDH1 (second series), stronger effect = lower value 0.988 | locus YKL085W, strain MDH1, stronger effect = lower value 0.988 | locus YKR001C, strain vps1, stronger effect = lower value 0.986 | locus YLR039C, strain RIC1, stronger effect = lower value 1.06 | locus YLR058C, strain SHM2, stronger effect = lower value 1 | locus YLR102C, strain apc9, stronger effect = lower value 0.99 | locus YLR113W, strain HOG1, stronger effect = lower value 0.975 | locus YLR262C, strain YPT6, stronger effect = lower value 1.04 | locus YLR268W, strain sec22, stronger effect = lower value 0.99 | locus YLR330W, strain CHS5, stronger effect = lower value 0.994 | locus YLR342W, strain FKS1 (second series), stronger effect = lower value 1.02 | locus YLR371W, strain rom2, stronger effect = lower value 0.989 | locus YLR418C, strain cdc73, stronger effect = lower value 0.998 | locus YML016C, strain PPZ1, stronger effect = lower value 1.01 | locus YML032C, strain rad52, stronger effect = lower value 1.01 | locus YML124C, strain tub3, stronger effect = lower value 1 | locus YMR078C, strain ctf18, stronger effect = lower value 1 | locus YMR223W, strain ubp8, stronger effect = lower value 1.01 | locus YMR263W, strain SAP30, stronger effect = lower value 1.01 | locus YMR307W, strain GAS1, stronger effect = lower value 1.05 | locus YNL067W, strain RPL9B, stronger effect = lower value 1.01 | locus YNL183C, strain NPR1, stronger effect = lower value 0.989 | locus YNL233W, strain BNI4, stronger effect = lower value 0.995 | locus YNL250W, strain rad50, stronger effect = lower value 0.983 | locus YNL271C, strain bni1, stronger effect = lower value 0.99 | locus YNL298W, strain CLA4, stronger effect = lower value 0.989 | locus YNL307C, strain MCK1, stronger effect = lower value 0.993 | locus YNL322C, strain KRE1, stronger effect = lower value 1.01 | locus YNR052C, strain pop2, stronger effect = lower value 0.999 | locus YOL012C, strain htz1 1.48 | locus YOL147C, strain pex11, stronger effect = lower value 0.984 | locus YOR061W, strain CKA2, stronger effect = lower value 1.01 | locus YOR069W, strain VPS5, stronger effect = lower value 0.995 | locus YOR136W, strain idh2, stronger effect = lower value 0.98 | locus YOR144C, strain elg1, stronger effect = lower value 0.995 | locus YOR184W, strain ser1, stronger effect = lower value 0.983 | locus YOR231W, strain MKK1, stronger effect = lower value 0.995 | locus YOR316C, strain cot1, stronger effect = lower value 0.994 | locus YPL256C, strain CLN2, stronger effect = lower value 1.03 | locus YPR119W, strain clb2, stronger effect = lower value 0.996 | locus YPR141C, strain kar3, stronger effect = lower value 0.99 | locus YPR163C, strain tif3, stronger effect = lower value 0.995 | locus YPR167C, strain met16, stronger effect = lower value 0.994 | strain wtn01, stronger effect = lower value 0.98
